According to the supplement of paper PMC6089552:
Hit rate of the full screen: of about 3,200 compounds, about 300 (9.4%) showed activity. The list comes from a sample in which actives are over-represented; it also holds similar structures and randomly drawn compounds.

Tested on: A673/TR/shEF
Assay: cell viability (LOESS-normalised, relative to median of negative controls) (log2 ratio); higher = more viable cells (less compound effect), active = hit call of the paper (over 3 MAD below the median)
Conditions: treatment time: 72 h
In short: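 For three days, A673/TR/shEF Ewing sarcoma cells in 384-well plates (1,500 per well) were treated with library compounds at two or more concentrations or with DMSO controls, after doxycycline had been added or withheld 24 h beforehand to induce EWS-FLI1 shRNA knockdown. Viability was read by CellTiter-Glo luminescence on an Envision reader. The data were LOESS-corrected per plate, divided by the median of negative controls and log2-transformed.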

[1] = 0.25 µM, library screen: screen1, EWS-FLI1 expression: high (no doxycycline)
[2] = 0.25 µM, library screen: screen1, EWS-FLI1 expression: low (doxycycline-induced shRNA knockdown)
[3] = 2.5 µM, library screen: screen1, EWS-FLI1 expression: high (no doxycycline)
[4] = 2.5 µM, library screen: screen1, EWS-FLI1 expression: low (doxycycline-induced shRNA knockdown)
[5] = 0.103 µM, library screen: screen3, EWS-FLI1 expression: high (no doxycycline)
[6] = 0.103 µM, library screen: screen3, EWS-FLI1 expression: low (doxycycline-induced shRNA knockdown)
[7] = 0.308 µM, library screen: screen3, EWS-FLI1 expression: high (no doxycycline)
[8] = 0.308 µM, library screen: screen3, EWS-FLI1 expression: low (doxycycline-induced shRNA knockdown)
[9] = 0.926 µM, library screen: screen3, EWS-FLI1 expression: high (no doxycycline)
[10] = 0.926 µM, library screen: screen3, EWS-FLI1 expression: low (doxycycline-induced shRNA knockdown)
[11] = 2.8 µM, library screen: screen3, EWS-FLI1 expression: high (no doxycycline)
[12] = 2.8 µM, library screen: screen3, EWS-FLI1 expression: low (doxycycline-induced shRNA knockdown)
[13] = 8.3 µM, library screen: screen3, EWS-FLI1 expression: high (no doxycycline)
[14] = 8.3 µM, library screen: screen3, EWS-FLI1 expression: low (doxycycline-induced shRNA knockdown)
[15] = 25 µM, library screen: screen3, EWS-FLI1 expression: high (no doxycycline)
[16] = 25 µM, library screen: screen3, EWS-FLI1 expression: low (doxycycline-induced shRNA knockdown)
[17] = 0.25 µM, library screen: screen2, EWS-FLI1 expression: high (no doxycycline)
[18] = 0.25 µM, library screen: screen2, EWS-FLI1 expression: low (doxycycline-induced shRNA knockdown)
[19] = 2.5 µM, library screen: screen2, EWS-FLI1 expression: high (no doxycycline)
[20] = 2.5 µM, library screen: screen2, EWS-FLI1 expression: low (doxycycline-induced shRNA knockdown)

Measured: cell viability (log2)

O=c1ccc2cc(O[C@@H]3OC(CO)[C@@H](O)C(O)C3O)c(O)cc2o1 (stereo not given in full)
inactive: [1] 0.0986 | [2] -0.0879 | [3] 0.201 | [4] 0.107

CC(C)N(C(=O)SCC(Cl)=C(Cl)Cl)C(C)C
inactive: [1] 0.0806 | [2] 0.0889 | [3] -0.00898 | [4] 0.0996

CC1=C2C[C@H]3[C@@H](CC=C4C[C@@H](O)CC[C@@]43C)[C@@H]2CC[C@]12O[C@@H]1C[C@H](C)CN[C@H]1[C@H]2C
inactive: [5] 0.00521 | [6] 0.0036 | [7] 0.012 | [8] 0.0389 | [9] -0.00313 | [10] 0.0472 | [11] 0.0157 | [12] 0.0183 | [13] -0.0322 | [14] 0.102 | [15] -0.00963 | [16] 0.053

Cc1cccc(CN2CCN(Cc3ccc(F)cc3)CC2)c1
inactive: [1] 0.0688 | [2] 0.0518 | [3] 0.143 | [4] 0.0989

C[C@H]1OC[C@@H](C[N+](C)(C)C)O1
inactive: [17] 0.185 | [18] 0.123 | [19] 0.146 | [20] 0.0964

C[C@H]1O[C@@H](C[N+](C)(C)C)CS1
inactive: [17] 0.209 | [18] 0.0237 | [19] -0.0233 | [20] 0.035

O=C(OC1CC2CCC(C1)[N+]21CCCC1)C(O)(c1ccccc1)c1ccccc1 (stereo not given)
inactive: [5] 0.0271 | [6] 0.0529 | [7] 0.0379 | [8] 0.0384 | [9] -0.0177 | [10] 0.0427 | [11] 0.0921 | [12] 0.0957 | [13] 0.022 | [14] 0.0679 | [15] 0.0665 | [16] 0.0295

C=C1[C@H]2CCC3[C@@](CC[C@@H]4[C@H](C(=O)O)C[C@@H](O[C@H]5O[C@H](CO)[C@@H](OS(=O)(=O)O)[C@H](OS(=O)(=O)O)[C@H]5OC(=O)CC(C)C)C[C@@]34C)(C2)[C@H]1O (stereo not given in full)
inactive: [1] 0.138 | [2] 0.098 | [3] 0.0683 | [4] 0.0267

COc1nc(NC(C)C)nc(NC(C)C)n1
inactive: [1] -0.00161 | [2] 0.0381 | [3] 0.104 | [4] 0.186

COC(=O)/C=C(\C)OP(=O)(OC)OC
inactive: [1] -0.00893 | [2] -0.0133 | [3] 0.034 | [4] 0.0603

CCC(C)C(OC(C)=O)C(=O)O[C@H]1[C@H](O)C2[C@@]3(C)C=CC(=O)C(C)(C)C3C[C@@H](OC(=O)C(O)C(C)C)[C@@]2(C)[C@@]23O[C@@H]2C[C@@H](c2ccoc2)[C@]13C (stereo not given in full)
inactive: [1] 0.0564 | [2] 0.0957 | [3] 0.0934 | [4] 0.141

CN(C)[C@@H]1C(=O)C(C(N)=O)=C(O)[C@@]2(O)C(=O)C3=C(O)c4c(O)cccc4[C@@](C)(O)[C@H]3C[C@@H]12
inactive: [2] 0.111 | [3] -0.0332 | [4] 0.155
active: [1] -0.127

CN(C)[C@@H]1C(=O)C(C(N)=O)=C(O)[C@@]2(O)C(=O)C3=C(O)c4c(O)cccc4[C@@](C)(O)[C@H]3[C@H](O)[C@@H]12
inactive: [5] 0.0702 | [6] 0.0143 | [1] 0.0991 | [2] 0.163 | [7] 0.0382 | [8] 0.159 | [9] 0.119 | [10] 0.101 | [3] 0.158 | [4] 0.172 | [11] 0.158 | [12] 0.126 | [13] 0.103 | [14] 0.0656 | [15] 0.0616 | [16] 0.0848

CN1Cc2c(ccc3c2OCO3)[C@@H]2[C@H]1c1cc3c(cc1C[C@@H]2O)OCO3
inactive: [1] 0.0821 | [2] 0.0876 | [3] -0.0483 | [4] 0.0764

Ic1ccccc1CN[C@H]1C2CCN(CC2)[C@H]1C(c1ccccc1)c1ccccc1
inactive: [17] 0.128 | [18] 0.206 | [19] 0.245 | [20] 0.191

CC1(C)C(=O)C=C[C@]2(C)C1=C(O)C(=O)[C@@]1(C)[C@H]2CC[C@]2(C)[C@@H](c3ccoc3)C[C@@H]3O[C@]312
inactive: [1] 0.0131 | [2] 0.0981 | [3] -0.0522 | [4] 0.0901

CCCC(C)C1(CC)C(=O)NC(=S)NC1=O (stereo not given)
inactive: [1] 0.047 | [2] -0.0503 | [3] 0.164 | [4] 0.136

CNC(=O)Oc1cccc2c1OC(C)(C)O2
inactive: [1] 0.147 | [2] 0.159 | [3] 0.155 | [4] 0.0893

CCCCCC[C@H]1C(=O)O[C@H](C)[C@H](NC(=O)c2cccc(NC=O)c2O)C(=O)O[C@@H](C)[C@@H]1OC(=O)CC(C)C
active: [1] -0.888 | [2] -0.636 | [3] -1.71 | [4] -0.774

Cc1ccc2cc3c(ccc4ccccc43)c3c2c1CC3
inactive: [1] 0.0577 | [2] -0.00243 | [3] 0.111 | [4] 0.12

CC(C)Oc1cccnc1N(C)C1CCN(Cc2ccc(I)cc2)CC1
inactive: [17] 0.0944 | [18] 0.0215 | [19] 0.21 | [20] 0.0697

CC(C)N(C(=O)CCl)c1ccccc1
inactive: [1] 0.0295 | [2] 0.0848 | [3] 0.154 | [4] 0.0575

O=C(O)CNCP(=O)(O)O
inactive: [1] 0.0875 | [2] 0.0822 | [3] 0.124 | [4] 0.106

NCC(O)c1cc(O)c(O)cc1F (stereo not given)
inactive: [17] 0.233 | [18] 0.183 | [19] 0.0966 | [20] 0.0732

CC(=O)Oc1ccc(Cl)c2cccnc12
inactive: [1] 0.106 | [2] 0.136 | [3] 0.0698 | [4] 0.0992

C[CH2][Hg][S]c1ccccc1C(=O)O
active: [1] -0.15 | [3] -3.6 | [4] -2.98
inactive: [2] -0.123

CNc1ccccc1C(=O)O
inactive: [1] 0.0696 | [2] 0.0258 | [3] 0.131 | [4] 0.00755

CCCCOC(=O)c1ccccc1C(=O)OCCCC
inactive: [1] 0.118 | [2] 0.0394 | [3] 0.0831 | [4] -0.283
